The test relates to Plasmodium falciparum. In words: GSK_TCMDC: Inhibition of Plasmodium falciparum 3D7 in whole red blood cells, using parasite LDH activity as an index of growth. Test compounds present at 2uM. In kind it is functional.
Compound `Cc1cc(-c2ccc(NC(=O)N3CCc4cc(Br)c(N5CCN(C)CC5)cc43)cc2)cc(C)n1` returned an Inhibition of 92%.

On to `CCOc1cccc(C(=O)Nc2cccc(CN3CCCN(Cc4ccc(O)cc4)CC3)c2)c1.O=C(O)C(F)(F)F`, for which the Inhibition turned out to be 91%.

`O=C(Nc1cc(C(F)(F)F)cc(C(F)(F)F)c1)c1cc(Cl)ccc1O` [IMD-0354]: the Inhibition was found to be 90%.

In turn, `c1ccc(-c2cccc(-c3ccccn3)n2)nc1` [TERPYRIDINE] returned an Inhibition of 98%.

On to `CCOc1cc2ncnc(Nc3cc(Cl)c(Cl)c(Cl)c3)c2cc1OCC.Cl`, for which the Inhibition came to 100%.

Turning to `CCCCCc1ccc(NC(=O)Nc2ccc(Cn3ncc(N4CCCNCC4)c(Cl)c3=O)cc2)cc1.O=C(O)C(F)(F)F`, the Inhibition was determined as 87%.

Turning to `NCC1CCCN1Cc1ccc(-c2cccc(-c3nc4cc(C(F)(F)F)ccc4[nH]3)c2)cc1.O=C(O)C(F)(F)F` (stereo unspecified), the Inhibition is 99%.

`COc1ccc2nccc([C@@H](O)CN3CCC(NCc4ccc5nnsc5c4)CC3)c2c1.O=C(O)C(=O)O` yielded an Inhibition of 99%.

As for `CCC1=C(CC2NCCc3cc(OC)c(OC)cc32)CC2c3cc(OC)c(OC)cc3CCN2C1` (stereo unspecified) [DIHYDROEMETINE], the Inhibition was determined as 100%.

Compound `CN1CCC(Oc2cc(NC(=O)Nc3ccc(-c4ccncc4)c(Cl)c3)ccc2Cl)CC1` displayed an Inhibition of 99%.

`COc1ccc2nccc(N3CCC(CCNCc4ccc5c(n4)NC(=O)CO5)CC3)c2c1.Cl` had an Inhibition of 100%.

`Nc1nc(N)c2c(Cl)c(N3CCOCC3)ccc2n1` showed an Inhibition of 96%.

With `Cl.N=C(N)c1ccc2[nH]c(-c3cc4cc(C(=N)N)ccc4o3)cc2c1`, the Inhibition was determined as 94%.

As to `O=C(O)C(F)(F)F.c1ccc(-n2ncc(CNCc3ccc(-c4cccc(-c5nc6ccccc6[nH]5)c4)cc3)n2)cc1`, the Inhibition worked out at 94%.

For the compound `COc1ccc(-c2nonc2NC(=O)c2ccc(C(C)(C)C)cc2)cc1OC`, the Inhibition was determined as 99%.

`Cl.NC(=O)c1cnc2cc(-c3ccoc3)ccc2c1Nc1ccc(NC(=O)Nc2ccccc2Cl)cc1` displayed an Inhibition of 100%.

Compound `COc1ccc2ncc(F)c(CCN3CCC(NCc4cc(OC)c5c(c4)OCCO5)CC3)c2n1.Cl` displayed an Inhibition of 100%.

For the compound `Cc1ccc(CN2CCN(CC(O)COc3ccc4c(c3)CCC4)CC2)cc1` (stereo unspecified), the Inhibition is listed as 95%.

`CCc1c(C)nc(-n2nc(C)cc2NC(=O)C(CC)c2ccccc2)[nH]c1=O` (stereo unspecified) showed an Inhibition of 97%.

The compound `Cc1cc(N[C@@H](Cc2ccccc2)C(=O)Nc2ccccc2)nc(NCCc2ccccc2)n1.O=C(O)C(F)(F)F` showed an Inhibition of 100%.

Turning to `CCCc1cc(Cc2cnc(N)nc2N)cc(CC)c1OC.Cl`, the Inhibition is recorded as 97%.

Regarding `CCNc1cc(C(=O)N[C@@H](Cc2cc(F)cc(F)c2)[C@H](O)CNCc2cccc(C(F)(F)F)c2)cc(N2CCCCS2(=O)=O)c1.Cl`, the Inhibition turned out to be 99%.

Regarding `CCC(C)(C)NC(=O)C(c1cccc(OC)c1)N(C(=O)CNC(=O)c1cccs1)c1ccc2c(c1)OCCO2` (stereo unspecified), the Inhibition is 100%.

In turn, `CS(=O)(=O)NCCCNCc1ccc(-c2ccc(-c3nc4cc(C(F)(F)F)ccc4[nH]3)cc2)cc1.O=C(O)C(F)(F)F` showed an Inhibition of 100%.

The compound `CC[C@H](C)CNC(=O)c1cncc(-c2ccc(CNCC3CNCCCO3)cc2)c1.O=C(O)C(F)(F)F` (stereo partly specified) displayed an Inhibition of 100%.

The compound `O=S(=O)(Nc1ccc(CCN2CCCCC2CCN2CCCC2)cc1)c1ccc(-c2ccccc2)cc1` (stereo unspecified) yielded an Inhibition of 98%.

Values taken from ChEMBL document CHEMBL1157539, “Thousands of chemical starting points for antimalarial lead identification” (Nature, 2010).
